Source: PubChem BioAssay (National Center for Advancing Translational Sciences (NCATS))
This is a sample that favours compounds with a hit; in the whole collection about 2.8% have one here.
KDM5B inh – KDM5B demethylase inhibition. KDM5B demethylase, FDH-coupled NADH fluorescence (FDH is formaldehyde dehydrogenase). Potency, µM (highest dose often 57.7 µM), most hits filed as inhibitors. AID 1347165. Q9UGL1. 2.6% of 220,000 active; active = well fitted inhibition curve with a large enough effect; inconclusive = small, poorly fitted or top-dose-only effect; inactive = no such curve, though single readings can be large or run the other way; also: nearly all actives have a fitted effect of over 70% in size
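Inhibition is measured as reduced NADH fluorescence generation from FDH coupling to formaldehyde release. Truncated KDM5BΔAP at 200 nM final acts on H3K4me3 peptide (12.5 µM in substrate mix) in pH 7.5 HEPES buffer with Tween-20, 30 min, room temperature.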
IP6K1 inhibitor – IP6K1 kinase inhibition; IP6K1 kinase, ADP-Glo luminescence, 2 h; stronger effect = lower value; 0.81% of 140,000 active; activity change, % (series mostly up to about 58 µM); in the data active = activity change below about -25%
Target sequence (Q92551 whole entry, looked up): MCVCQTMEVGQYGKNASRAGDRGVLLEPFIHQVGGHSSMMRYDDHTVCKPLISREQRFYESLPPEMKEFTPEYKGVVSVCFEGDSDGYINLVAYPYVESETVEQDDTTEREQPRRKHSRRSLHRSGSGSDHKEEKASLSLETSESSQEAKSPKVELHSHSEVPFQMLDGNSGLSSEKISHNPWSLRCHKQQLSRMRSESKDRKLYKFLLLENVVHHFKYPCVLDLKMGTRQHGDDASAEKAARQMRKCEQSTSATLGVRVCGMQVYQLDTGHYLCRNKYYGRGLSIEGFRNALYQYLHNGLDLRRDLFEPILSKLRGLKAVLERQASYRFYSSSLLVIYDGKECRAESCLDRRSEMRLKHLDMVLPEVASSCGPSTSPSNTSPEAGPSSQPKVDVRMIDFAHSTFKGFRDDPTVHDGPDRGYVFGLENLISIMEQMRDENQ
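ADP-Glo luminescence measures ADP made by human IP6K1 during a 2 h RT reaction with ATP/IP6 (mix at 1.3 mM/130 uM); top library doses 57.5 and 19.1 uM final.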
Hits are given with their value; - = inactive; ? = inconclusive; . = no result given; ! = not confirmed by another sample; [ ] = another dose, or the depositor's remark.

SMILES | KDM5B inh | IP6K1 inhibitor
O=C(NCc1ccc(Cl)nc1)c1ccc2ccnn2c1 | 35.5µM | -
COc1cc(Cl)c(C)cc1NC(=O)Cn1nc2ccc(SC3CCCCC3)nn2c1=O | - | .
CCn1c(SCC(=O)Nc2cccc(Br)c2)nc2c(-c3ccccc3)c[nH]c2c1=O | - | .
Cc1ccc(C(=O)N2CCC(CCC(=O)N3CCN(c4ccccn4)CC3)CC2)cc1 | 28.2µM | -
N#Cc1ccc(CN2CCCCCCNC(=O)[C@@H]3C[C@@H](C(=O)N4CCc5ccccc5C4)C[C@@H]32)cc1 | 25µM | -
Cc1ccccc1-c1nc2cnccn2c1NCCC(=O)NCc1ccco1 | 31.6µM | -
CCc1ccc2occ(CC(=O)N(Cc3cccs3)C3CCS(=O)(=O)C3)c2c1 (stereo unspecified) | - | .
O=C(NC1CCCCC1)C1(CCO)CCN(c2ncccn2)C1 (stereo unspecified) | ? | -
C[S+](=O)([O-])c1ccc(-c2nc(C(=O)NCc3ccc(F)cc3)n3ccncc23)cc1 | - | -
COc1ccc(-c2noc([C@@H]3CCCN3C(=O)c3ccc(N(C)C)cc3)n2)cc1OC | ? | -
Cc1ccc(NC(=O)CSCc2cc(=O)n3oc(C)cc3n2)c(C)c1 | - | .
COCCOc1cc(-c2noc([C@@H]3CCCN3Cc3ccc(C(=O)O)cc3)n2)ccn1 | ? | -
c1ccc(CN2CCC[C@H]2c2nc(-c3ccnc(N4CCOCC4)c3)no2)nc1 | 28.2µM | -
O=C(NCc1ccccc1)C(=O)Nc1cccc2[nH]ccc12 | - | .
CC(=O)Nc1cccc(-c2ccc3ncn(-c4ccc(F)cc4F)c(=O)c3n2)c1 | - | -
Cc1noc(C)c1-c1cc2c(cc(-c3ccccc3)n2C)c(Nc2ccncn2)n1 | 35µM | -
Fc1cc(F)cc(Cc2nc3nccc(-c4ccccc4)n3n2)c1 | 28µM | -
CN(C)c1ccc(NC(=O)c2ccccc2)cc1 | - | .
COc1ccc(CN(C(=O)c2nn(C)c(=O)c3ccccc23)C2CCS(=O)(=O)C2)cc1 (stereo unspecified) | - | .
Cc1nnn2c(C(=O)Nc3ccc(F)cc3)cccc12 | ? | -
COCCCn1c(C)cc(C(=O)N2CCCC(CO)CCNC(=O)CC2)c1C (stereo unspecified) | - | -
CCOc1ccc(C(=O)c2oc3ccccc3c2NC(=O)c2cc(-c3ccc(Cl)cc3)on2)cc1 | - | -
CCCc1noc(-c2ccn3c(CNC(=O)c4ccc5ccccc5n4)nnc3c2)n1 | 13µM | -
Cc1oc(-c2cccs2)nc1CN1CCCC(c2ccn[nH]2)C1 (stereo unspecified) | 28µM | -
CC(C)(C)OC(=O)N1CC(Nc2ccc(O)cc2)C1 | 8.9µM! | -
SMILES | KDM5B inh | IP6K1 inhibitor
Cc1cnc(NC(=O)Cc2cnc(-c3ccccc3F)s2)s1 | - | .
CCOC(=O)CC(=O)N1CCC2(CC1)[C@H](C(=O)OCC)[C@@H](O)C(=O)N2Cc1ccccc1 | . | -
CCC(CC)c1nnc(NC(=O)c2cc(S(=O)(=O)N(C)C)ccc2Cl)s1 | - | .
Cc1nn(-c2ccccc2)c2c1C(C)N(C1CCN(C(=O)c3ccccc3F)C1)C2=O (stereo unspecified) | . | -
CNC(=O)C1(C)CN(Cc2ccccc2)Cc2ccc(N3CCOCC3)nc21 (stereo unspecified) | 35µM | -
O=C(CC1CCCC1)N1CC[C@@]2(O)CCN(Cc3ccccn3)C[C@H]2C1 | 25µM | -
Cc1ccc(-c2ccc(C(=O)O)cc2)cc1 | - | .
COC(=O)c1ncoc1-c1ccccc1C(=O)N1CCN(c2cc(C)ccc2C)CC1 | - | .
CCCS(=O)(=O)N[C@@H]1CN(Cc2ccncc2)C[C@H]1CN(C)C | - | -
CCN(C(=O)C1CCC(CNS(=O)(=O)c2cccc3nsnc23)CC1)c1ccc(C)c(C)c1 (stereo unspecified) | - | -
Cc1cnc(C(=O)Oc2c(C)cccc2C)cn1 | - | .
COc1cc(C(=O)OCc2cccc(C#N)c2)cc(OC)c1C | - | .
O=C(CN1N=C(c2ccccc2)c2cc(Cl)ccc2S1(=O)=O)Nc1ccc(F)cc1F | - | .
O=C(Cn1nc(-c2ccccc2)c2c(c1=O)CCCC2)Nc1ccccc1 | - | .
Cn1cc(CN2CCNc3cnc(-c4ccccc4)cc3C2)cn1 | 28.2µM | -
Cc1ccc(-c2cc3c(=O)n(CCNC(=O)Cc4cccc(F)c4)ccn3n2)cc1C | ? | -
COC(=O)[C@@H]1Cc2c([nH]c3ccccc23)[C@H]2C[C@@H](NC3CC3)C[C@@H](c3ccc(F)cc3)N21 | - | -
CCN(CC)S(=O)(=O)c1cc(NS(=O)(=O)c2ccc3ccccc3c2)ccc1C | - | .
O=C(CCc1ccnc(N2CCOCC2)c1)NCCN1CCc2ccccc2C1 | 25.1µM | -
COCCN1CCC2(C1)CN(C)c1ccc(C(=O)Nc3ccccc3)cc12 (stereo unspecified) | 25µM | -
CCc1nc2c(c(-c3ccc(Cl)cc3)n1)CCN(CC1CCCCC1)CC2 | - | -
CNc1ncccc1C(=O)N1CCc2nc(-c3cn[nH]c3)[nH]c2C1 | 28µM | -
COCCN1CCC2(C1)CN(C)c1ccc(C(=O)NCc3ccccc3)cc12 (stereo unspecified) | 35.5µM | -
CNC(=O)c1cc(-c2cccc(OC)c2)nc2c1cnn2C | . | -
